Growth data for 19 molecules are collected here from PubChem BioAssay (NCI).

About 83,000 compounds went through this panel and 20% of them were active in at least one assay; those are over-represented in the sample as a whole.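 Step 1: grow cells in 96-well plates. Step 2: add test compound at a single concentration. Step 3: incubate 48 h. Step 4: record percent growth.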 Unmarked numbers belong to inactive results. Calls of active or inactive are those of the source. How the source made its calls: active means growth percent below 10; inactive means the rest. *1 amine or outer side, *2 acyl side, *3 side chain or, on linkers, in order; H or OH if unused. Where a SMILES comes first, the peptide text is derived from it. [ ]: non-standard residue; d: D form. The star is where a group is joined. X5 = CCC(=O)CC1CC(C)CC(C(=O)[*:2])N1[*:1]; X4 = CCCCCCCCC(C)C(=O)*; Aib = CC(C)(N)C(=O)O; X6 = CC(CN(C)CCO)N*

Test systems include T-47D breast; BT-549 breast; MDA-MB-435 melanoma; SW-620 colon; MCF7 breast; HCT-116 colon; KM12 colon; HCC-2998 colon.
What all share (assay): NCI-60 one-dose screen, 48 h (100 = growth as untreated, 0 = no growth, -100 = all killed)
Common to all, as to details: 10 µM unless noted

Consider `CC(CSc1n[nH]c(=S)s1)c1ccccc1` (configuration not stated), for which the growth was 110% with T-47D breast; 112% in the experiment with BT-549 breast; 109% in the experiment on MDA-MB-435 melanoma; 112% in the experiment with SW-620 colon; 102% in the experiment with MCF7 breast; 105% in the experiment with HCT-116 colon. The growth in the experiment with KM12 colon was 113%.

In the case of `CCCCCCCCCCCCNCCCc1ccccc1`, the growth with T-47D breast is 54.9%; with BT-549 breast it was 85.9%; in the experiment on MDA-MB-435 melanoma it was 100%; in the experiment with SW-620 colon, 46.1%; in the experiment on MCF7 breast, 25.4%; in the experiment on HCT-116 colon, 20.4%. Besides, the growth in the experiment with KM12 colon is 27.2%.

Take `CCOC(=O)C1(C)CCCC1N` (configuration not stated): the growth in the experiment on T-47D breast is 105%; in the experiment on BT-549 breast it was 116%; in the experiment on MDA-MB-435 melanoma, 103%; with SW-620 colon, 106%; in the experiment on MCF7 breast it was 104%; in the experiment on HCC-2998 colon, 115%. Also, the growth with KM12 colon is 98.5%.

Regarding `Cc1nnc(N/N=C/c2ccc([N+](=O)[O-])o2)[nH]c1=O`, the growth with T-47D breast is -6.92% (active); in the experiment with BT-549 breast, -22.1% (active); in the experiment on MDA-MB-435 melanoma, 12%; in the experiment on SW-620 colon, 18.7%; with MCF7 breast it was 3.92% (active); in the experiment with HCC-2998 colon, 22.2%. Further, in the experiment with KM12 colon, the growth is 14.2%.

Turning to `O=[N+]([O-])c1cc(-c2ccccc2)c(O)c([N+](=O)[O-])c1`, the growth with T-47D breast is 83.2%; in the experiment with BT-549 breast it was 52.2%; with MDA-MB-435 melanoma, 85.5%; in the experiment with SW-620 colon, 98.2%; with MCF7 breast, 77%; in the experiment on HCT-116 colon it was 86.8%. Further, the growth in the experiment with KM12 colon is 84.1%.

For the molecule `CCCCCCCCC(C)C(=O)N1CCCC1C(=O)N1C(CC(=O)CC)CC(C)CC1C(=O)NC(C)C(=O)NC(C)(C)C(=O)NC(C)(C)C(=O)NC(C(=O)NC(C)C(=O)NC(C)(C)C(=O)NC(C)(C)C(=O)NC(C)CN(C)CCO)C(C)CC` (configuration not stated) (X4-P[X5]A[Aib][Aib]IA[Aib][Aib]-X6; configuration not given here), the growth with T-47D breast was -16.5% (active); in the experiment with BT-549 breast, -80.3% (active); in the experiment on MDA-MB-435 melanoma, -18.8% (active); in the experiment with SW-620 colon, -81.4% (active); with MCF7 breast it was -80.7% (active); in the experiment on HCT-116 colon, -88.8% (active). The growth in the experiment with KM12 colon was -75.8% (active).

Take `CCN(CC)CC(O)CNc1ccc(NCC2CO2)c2c1C(=O)c1ccccc1C2=O` (configuration not stated): the growth was -3.27% (active) in the experiment with T-47D breast; -56.9% (active) with BT-549 breast; -62.4% (active) in the experiment on MDA-MB-435 melanoma; -28.7% (active) in the experiment on SW-620 colon; -13% (active) in the experiment on MCF7 breast; -83.5% (active) in the experiment on HCC-2998 colon. In the experiment with KM12 colon, the growth is -69.1% (active).

In the case of `COc1c(C)c2c(c(O)c1C/C=C(\C)CCC(=O)O)C(=O)OC2`, the growth is 44.7% in the experiment on T-47D breast; 35.4% in the experiment on BT-549 breast; 30.1% with MDA-MB-435 melanoma; 21.7% in the experiment with SW-620 colon; 23.9% with MCF7 breast; 33.3% with HCC-2998 colon. Further, the growth in the experiment with KM12 colon was 29.1%.

Turning to `Cc1cc(Br)c2nsnc2c1[N+](=O)[O-]`, the growth is 25.1% in the experiment with T-47D breast; 45% in the experiment on BT-549 breast; 21.1% in the experiment with MDA-MB-435 melanoma; 33.6% in the experiment on SW-620 colon; 10.1% in the experiment on MCF7 breast; 26.3% in the experiment with HCT-116 colon. Moreover, in the experiment on KM12 colon, the growth is 9.82% (active).

For the molecule `COC(=O)[C@]1(C)CCC[C@]2(C)c3ccc(C(C)C)cc3C(=O)[C@@H](Br)[C@@H]12`, the growth with T-47D breast was 53.1%; in the experiment with BT-549 breast it was 116%; in the experiment on MDA-MB-435 melanoma, 91.8%; in the experiment on SW-620 colon, 86.3%; in the experiment on MCF7 breast it was 57.6%; in the experiment with HCC-2998 colon, 106%. For the same molecule, the growth with KM12 colon is 104%.

Take `Cc1ccc(Nc2ccc(O)c3c2C(=O)c2c(O)ccc(Nc4ccc(C)cc4)c2C3=O)cc1`: the growth was 96.9% in the experiment with T-47D breast; 113% in the experiment with BT-549 breast; 104% in the experiment on MDA-MB-435 melanoma; 103% in the experiment on SW-620 colon; 98% with MCF7 breast; 113% in the experiment on HCC-2998 colon. Further, the growth with KM12 colon was 112%.

`NC(CS/C(Cl)=C/Cl)C(=O)O` (configuration not stated): the growth in the experiment with T-47D breast was -7.75% (active); with BT-549 breast, 51%; in the experiment on MDA-MB-435 melanoma it was 58.6%; in the experiment with SW-620 colon it was 104%; in the experiment on MCF7 breast, 45.1%; in the experiment with HCC-2998 colon it was 102%. Besides, the growth in the experiment with KM12 colon is 98.1%.

For `CCCCCCCCCCCC1=NCCCN1CCCC`, the growth in the experiment with T-47D breast was 97.4%; with BT-549 breast, 94.6%; in the experiment on MDA-MB-435 melanoma, 110%; with SW-620 colon it was 97.5%; in the experiment with MCF7 breast it was 91.1%; with HCC-2998 colon, 75.7%. Besides, the growth in the experiment with KM12 colon was 103%.

Regarding `O=C1/C(=C\c2ccc([N+](=O)[O-])cc2)CS(=O)(=O)C/C1=C/c1ccc([N+](=O)[O-])cc1`, the growth in the experiment on T-47D breast is -56% (active); in the experiment on BT-549 breast, -82.2% (active); with MDA-MB-435 melanoma, -75% (active); in the experiment on SW-620 colon it was -71.6% (active); in the experiment with MCF7 breast, -58.5% (active); with HCT-116 colon it was -100% (active). Besides, in the experiment with KM12 colon, the growth was -89.4% (active).

Consider `O=C1Nc2ccc(Br)cc2C1=O`, for which the growth in the experiment with T-47D breast was 96.2%; in the experiment with BT-549 breast it was 105%; with MDA-MB-435 melanoma, 98.3%; with SW-620 colon, 86%; with MCF7 breast, 91.5%; in the experiment on HCC-2998 colon, 111%. In addition, in the experiment on KM12 colon, the growth is 96.7%.

On to `COc1cc(-c2ccc(-[n+]3nc(-c4ccc([N+](=O)[O-])cc4)nn3-c3ccc([N+](=O)[O-])cc3)c(OC)c2)ccc1-[n+]1nc(-c2ccc([N+](=O)[O-])cc2)nn1-c1ccc([N+](=O)[O-])cc1`, for which the growth in the experiment with T-47D breast is -34.2% (active); in the experiment with BT-549 breast it was 26.9%; in the experiment with MDA-MB-435 melanoma it was -58.4% (active); in the experiment on SW-620 colon, 2.63% (active); with MCF7 breast it was -65% (active); in the experiment on HCC-2998 colon, 29.8%. In the experiment on KM12 colon, the growth is 25.4%.

On to `Cn1ccc(=Nc2ccc(NC(=O)c3ccc(N=c4ccn(C)c5ccc([N+](=O)[O-])cc45)cc3)cc2)cc1`, for which the growth in the experiment on T-47D breast was 54.9%; in the experiment on BT-549 breast it was 56.1%; in the experiment on MDA-MB-435 melanoma, 83.4%; in the experiment with SW-620 colon, 70.8%; in the experiment with MCF7 breast, 55.6%; in the experiment on KM12 colon it was 57.8%.

With `O=C1C=C(Cl)C(=O)c2ccccc21`, the growth in the experiment on T-47D breast is 14.9%; in the experiment on BT-549 breast it was 98.3%; in the experiment with MDA-MB-435 melanoma it was 112%; in the experiment on SW-620 colon it was 98%; with MCF7 breast, 81.3%; in the experiment with HCC-2998 colon, 125%. Also, the growth in the experiment with KM12 colon is 99.4%.

With `O=C1C(=O)c2cccnc2-c2ncccc21`, the growth in the experiment with T-47D breast is -68.8% (active); with BT-549 breast, -11.7% (active); in the experiment with MDA-MB-435 melanoma, -69.6% (active); in the experiment on SW-620 colon, -95.6% (active); with MCF7 breast it was -55.4% (active); with HCC-2998 colon, 30.5%. Also, the growth in the experiment on KM12 colon was -47.2% (active).
